# Experimental data reported in PubChem BioAssay (NCATS).
# “And” between values parts separate entries of the source, which are not always exact repeats. Equal values may be shown once. Records with an inconclusive call do not appear. A call without a number means that no potency is given here. The source made the active and inactive calls. Calls follow the shape of the full dose curve.
# Legend:
# [1] = Cytotoxicity counterscreen for inhibitors of SARS-CoV-2 cell entry (AID 1645845); also: nearly all actives have a fitted effect of over 50% in size
# Method in brief: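 Counterscreen run in the same HEK293-ACE2 line as the pseudotyped-particle entry assay, without particles. Viability after 48 h at 37 C was read as ATP luminescence, scaled between cell-containing and cell-free wells.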
# [2] = Primary qHTS to identify inhibitors of SARS-CoV-2 cell entry (AID 1645846); conditions: activity change, negative = inhibition: at 57.1 µM (top of the series) unless noted; also: nearly all actives have a fitted effect of over 45% in size; also: potency is read from the fitted curve at half-maximal effect
# Method in brief: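 Entry measured by luciferase signal 48 h after adding SARS-CoV-2-S pseudotyped MLV particles to HEK293-ACE2 cells preincubated 1 h with compounds. Normalisation: bald particles and spike particles.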
structure (smiles),measurement,setting,value
CCN(Cc1ccncc1)C(=O)C(CO)c1ccccc1 (stereo not drawn),Potency,[1],inactive
same,Potency,[2],inactive
Cc1ccccc1N1CCN(CCc2nnc3n2CCCC3)CC1,Potency,[1],inactive
same,Potency,[2],inactive
CC(C(=O)O)c1ccc(/C=C2\CCCCC2=O)cc1 (stereo not drawn),Potency,[1],inactive
same,Potency,[2],inactive
CC(C)(C(=O)c1cccnc1)c1cccnc1,Potency,[1],inactive
same,Potency,[2],inactive
O=C(Oc1ccccc1C(=O)O)c1ccccc1O,Potency,[1],inactive
same,"activity change, negative = inhibition",[2],-27.2%
CC(=O)SCC(CC(=O)c1ccc(C)cc1)C(=O)O (stereo not drawn),Potency,[1],inactive
same,Potency,[2],inactive
CC(=O)NCc1c(I)c(NC(C)=O)c(I)c(C(=O)O)c1I,Potency,[1],inactive
same,Potency,[2],inactive
CC1(C)O[C@H]2CC(=O)OC[C@]23[C@H]2CC[C@@]4(C)[C@H](c5ccoc5)OC(=O)[C@H]5O[C@]54[C@]2(C)C(=O)C[C@@H]13,Potency,[1],inactive
same,"activity change, negative = inhibition",[2],-13.1%
CCCCC(=O)OCC(=O)[C@H]1[C@H](C)C[C@H]2[C@@H]3C[C@H](F)C4=CC(=O)C=C[C@]4(C)[C@@]3(F)[C@@H](O)C[C@@]21C,Potency,[1],inactive
same,Potency,[2],inactive
COc1ccc(-c2ccc3cc(C(=O)O)ccc3c2)cc1C12CC3CC(CC(C3)C1)C2,Potency,[1],inactive
same,"activity change, negative = inhibition",[2],-13.5% and -15.7%
C[C@]12C=CC(=O)C=C1[C@@H](F)C[C@@H]1[C@@H]2[C@@H](O)C[C@@]2(C)[C@H]1CC[C@]2(O)C(=O)CO,Potency,[1],inactive
same,Potency,[2],inactive
NCC[C@H](O)C(=O)N[C@@H]1C[C@H](N)[C@@H](O[C@H]2O[C@H](CN)[C@@H](O)[C@H](O)[C@@H]2O)[C@H](O)[C@@H]1O[C@H]1O[C@H](CO)[C@@H](O)[C@H](N)[C@@H]1O,outcome,[1],inactive [at 0.702 µM]
same,"activity change, negative = inhibition",[2],-28% [at 0.702 µM]
CNCCCC12CCC(c3ccccc31)c1ccccc12,Potency,[1],inactive
same,Potency,[2],28.2 µM (active)
CCOc1cc(CC(=O)N[C@@H](CC(C)C)c2ccccc2N2CCCCC2)ccc1C(=O)O,Potency,[1],inactive
same,"activity change, negative = inhibition",[2],-13.4%
COc1nccnc1NS(=O)(=O)c1ccc(N)cc1,Potency,[1],inactive
same,Potency,[2],inactive
NS(=O)(=O)c1cc2c(cc1C(F)(F)F)NC(Cc1ccccc1)NS2(=O)=O (stereo not drawn),Potency,[1],inactive
same,Potency,[2],inactive
CCCNC(C)C(=O)Nc1ccccc1C (stereo not drawn),Potency,[1],inactive
same,Potency,[2],inactive
O=c1[nH]c(=O)n([C@H]2O[C@H](CO)[C@@H](O)[C@@H]2O)cc1/C=C\Br,Potency,[1],inactive
same,Potency,[2],inactive
O=c1cc(O)c(Cl)c[nH]1,Potency,[1],inactive
same,Potency,[2],inactive
O=c1[nH]c(=O)n([C@H]2C[C@H](O)[C@@H](CO)O2)cc1F,Potency,[1],inactive
same,"activity change, negative = inhibition",[2],-90.3% and -94.8%
CCCC(=O)O[C@]1(C(=O)CO)CC[C@H]2[C@@H]3CCC4=CC(=O)CC[C@]4(C)[C@H]3[C@@H](O)C[C@@]21C,Potency,[1],inactive
same,"activity change, negative = inhibition",[2],-10%
CCCC(=O)OCOC(=O)C1=C(C)NC(C)=C(C(=O)OC)C1c1cccc(Cl)c1Cl (stereo not drawn),Potency,[1],inactive
same,Potency,[2],inactive
NC(=O)c1ncn([C@@H]2O[C@H](CO)[C@@H](O)[C@H]2O)c1O,Potency,[1],inactive
same,Potency,[2],inactive
CCS(=O)(=O)CCn1c([N+](=O)[O-])cnc1C,Potency,[1],inactive
same,Potency,[2],inactive
CC(=O)Nc1ccc(CC(=O)O)cc1,Potency,[1],inactive
same,Potency,[2],inactive
CCCCC(CC)COC(=O)c1ccccc1O (stereo not drawn),Potency,[1],inactive
same,Potency,[2],inactive
CCOC(=O)c1ccc(O)cc1,Potency,[1],inactive
same,Potency,[2],inactive
CC(C(=O)O)c1ccc2c(c1)[nH]c1ccc(Cl)cc12 (stereo not drawn),Potency,[1],inactive
same,Potency,[2],inactive
O=[N+]([O-])c1cncn1CCN1CCOCC1,Potency,[1],inactive
same,"activity change, negative = inhibition",[2],-6.13%
CCCCCCCCCCCCSCCOCCO,Potency,[1],inactive
same,Potency,[2],inactive
CCCCCCCCCCCC(=O)[O][Sn]([CH2]CCC)([CH2]CCC)[O]C(=O)CCCCCCCCCCC,Potency,[1],inactive
same,"activity change, negative = inhibition",[2],-23.2%
Cc1cc(OI)c(C(C)C)cc1-c1cc(C(C)C)c(OI)cc1C,Potency,[1],inactive
same,Potency,[2],inactive
CCC1=C(C)CN(C(=O)NCCc2ccc(S(=O)(=O)NC(=O)NC3CCC(C)CC3)cc2)C1=O (stereo not drawn),Potency,[1],inactive
same,Potency,[2],inactive
NS(=O)(=O)c1cc(C(=O)O)cc(N2CCCC2)c1Oc1ccccc1,Potency,[1],inactive
same,Potency,[2],inactive
Cc1c(Nc2ncccc2C(=O)O)cccc1C(F)(F)F,Potency,[1],inactive
same,Potency,[2],inactive
COCCCOc1ccnc(CS(=O)c2nc3ccccc3[nH]2)c1C (stereo not drawn),Potency,[1],inactive
same,"activity change, negative = inhibition",[2],1.47%
CO[C@@]1(NC(=O)C(C(=O)O)c2ccc(O)cc2)C(=O)N2C(C(=O)O)=C(CSc3nnnn3C)CO[C@@H]21 (stereo partly drawn),Potency,[1],inactive
same,"activity change, negative = inhibition",[2],-1.77%
Cc1cc2nc3c(=O)[nH]c(=O)nc-3n(C[C@H](O)[C@H](O)[C@H](O)CO)c2cc1C,Potency,[1],inactive
same,Potency,[2],inactive
C[C@@H]1C[C@H]2[C@@H]3C[C@H](F)C4=CC(=O)C=C[C@]4(C)[C@@]3(F)[C@@H](O)C[C@]2(C)[C@@]1(O)C(=O)CO,Potency,[1],inactive
same,Potency,[2],inactive
CCOC(=O)O[C@]1(C(=O)OCCl)CC[C@H]2[C@@H]3CCC4=CC(=O)C=C[C@]4(C)[C@H]3[C@@H](O)C[C@@]21C,Potency,[1],inactive
same,Potency,[2],inactive
COC(=O)N/N=C/c1c[n+]([O-])c2ccccc2[n+]1[O-],Potency,[1],inactive
same,Potency,[2],inactive
CCC(=O)c1c(O)cc(O)cc1O,Potency,[1],inactive
same,"activity change, negative = inhibition",[2],-5.3%
CN1CCN(CC(=O)N2c3ccccc3C(=O)Nc3cccnc32)CC1,outcome,[1],inactive [at 5.25 µM]
same,outcome,[2],inactive [at 5.25 µM]
CCCCCCCC/C=C/C(=O)O,Potency,[1],inactive
same,Potency,[2],inactive
